# Screening data (PubChem)
# This is a sample that favours compounds with a hit; in the whole collection about 2.4% have one here.
# PfM18AAP inh: PfM18AAP enzyme inhibition; recombinant PfM18AAP, H-Glu-NHMec fluorogenic cleavage; inhibition, % at 7.35 µM; 1.2% of 290,000 active; AID 1822;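 active means inhibition above the campaign mean inhibition over all tested compounds plus 3 SD, cut at about 28% in these data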;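 further: 0% = plate median of test compound wells and 100% = 2 mM ZnCl2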
# A3A deaminase: inhibitors of human APOBEC3A DNA deaminase; AID 493011; inhibition, % at 20 µM; P31941; recombinant A3A, FAM/TAMRA ssDNA deamination fluorescence; 0.41% of 330,000 active;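 active means at least 40% inhibition at 20 µM here, with at most 30% in a related deaminase screen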;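 further: plate controls were A3A with DMSO for no effect and wells lacking A3A enzyme for full effect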
# Target sequence (P31941 whole entry, looked up): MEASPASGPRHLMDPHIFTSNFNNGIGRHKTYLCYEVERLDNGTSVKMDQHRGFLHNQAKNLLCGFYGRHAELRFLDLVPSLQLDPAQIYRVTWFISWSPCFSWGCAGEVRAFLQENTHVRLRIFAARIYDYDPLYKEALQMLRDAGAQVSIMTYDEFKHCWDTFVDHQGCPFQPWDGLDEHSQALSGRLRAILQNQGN
# APOBEC3G inh: inhibitors of human APOBEC3G DNA deaminase; Q9HC16; 0.28% of 330,000 active; recombinant A3G, ssDNA deamination FAM/TAMRA fluorescence; inhibition, % at 20 µM;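 active means inhibition of at least 40% at 20 µM, with no more than 30% in the related APOBEC3A deaminase screen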;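 further: plate controls were DMSO wells with A3G for no effect and wells lacking A3G enzyme for full effect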
# CR mimetic SO: yeast age-related superoxide inhibition as caloric restriction mimetic | S. cerevisiae aged cells, superoxide DHE fluorescence; hits give low values | superoxide response (% of plate mean), % at 10 µM | 0.18% of 330,000 active | AID 2690;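 active means superoxide response under a set limit, about three screen SD below normal, cut at about 65% in these data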;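 further: yeast aged for seven days with compound at 30 °C before DHE staining; 100% = average MFI of all compound-treated wells on the plate with controls excluded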
# PfGluPho inh: PfG6PD (Plasmodium falciparum) enzyme inhibition; AID 504690; PfGluPho enzyme, NADPH resazurin-diaphorase fluorescence; 0.78% of 350,000 active; inhibition, % at 20 µM;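 active means inhibition reaching at least a set limit at 20 µM in the primary screen, cut at about 59% in these data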;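 further: 0% = DMSO wells with substrate and 100% = DMSO wells lacking glucose-6-phosphate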
# A3G conf: confirmation of human APOBEC3G DNA deaminase inhibitors. shares compounds with APOBEC3G inh. recombinant A3G ssDNA deaminase, UDG/FAM-TAMRA fluorescence. inhibition, % at 20 µM. 72% of 890 active. AID 493152;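 active means inhibition reaching a set limit in any replicate at 20 µM, the limit being 80% of the first screen's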
# UDG A3G counter: E. coli UDG inhibition in APOBEC3G counter-screen; shares compounds with APOBEC3G inh; 710 tested, under 10 active; UDG counterscreen, FAM/TAMRA oligo fluorescence; inhibition, % at 20 µM;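 active means compounds giving 40% or more inhibition at 20 µM in any one of the three replicates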;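 further: plate controls were DMSO wells with UDG and oligo for no effect and DMSO wells lacking both for full effect; inhibitors lower the FAM signal released by uracil excision and alkaline cleavage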
# Target sequence (P12295 whole entry, looked up): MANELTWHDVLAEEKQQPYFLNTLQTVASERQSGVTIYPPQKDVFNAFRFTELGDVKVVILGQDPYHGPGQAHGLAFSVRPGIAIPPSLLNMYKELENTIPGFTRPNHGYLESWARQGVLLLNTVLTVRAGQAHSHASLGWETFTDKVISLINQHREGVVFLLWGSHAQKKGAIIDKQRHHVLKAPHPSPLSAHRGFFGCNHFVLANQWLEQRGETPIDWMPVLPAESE
# * hit, by the source's call; . = not tested or not shown.
SMILES,PfM18AAP inh,A3A deaminase,APOBEC3G inh,CR mimetic SO,PfGluPho inh,A3G conf,UDG A3G counter
C[n+]1c(-c2ccccc2)cc2c(=Cc3ccccc3)c3ccccc3n21,.,.,.,.,20.8,.,.
CCOC(=O)c1c2c3c(cccc3n(C)c1=O)C(=O)c1ccccc1-2,-4.3,-1.4,55.1*,98.0,13.7,-0.6,-3.0
CCCc1c(C(=O)N/N=C/c2cccc(OCc3ccc(F)cc3)c2)nnn1-c1nonc1N,-7.0,-0.3,-1.0,119.5,17.2,.,.
O=C(N/N=C/c1ccc[nH]1)c1ccc([N+](=O)[O-])cc1,-3.2,-1.2,-8.1,102.7,7.0,.,.
COc1ccccc1NS(=O)(=O)c1cc(NC(=O)c2ccccc2C)ccc1N1CCOCC1,.,.,.,.,11.3,.,.
Cc1ccc(S(=O)(=O)CCCS(=O)(=O)c2ccc(C)cc2)cc1,-12.6,-3.7,-8.5,113.2,-10.0,.,.
Cn1c(SCC(=O)NC2CCCc3ccccc32)nnc1C1CC1 (stereo unspecified),.,0.3,-2.4,.,-10.3,.,.
O=S(=O)(Nc1ccc(O)c(NS(=O)(=O)c2ccccc2)c1)c1ccccc1,68.3*,1.7,50.2*,86.4,4.8,69.0*,-2.1
NC(=O)/C(=C/c1cccnc1)NC(=O)c1ccccc1,-3.7,2.3,1.9,87.5,11.9,.,.
CCCC(C)c1nnc(NC(=O)c2cc(C(=O)OC)cc([N+](=O)[O-])c2)s1 (stereo unspecified),3.9,9.5,60.2*,94.1,49.9,72.7*,1.4
Cc1cccc(N(C(=O)CNC(=O)c2cccs2)C(C(=O)NC2CCCC2)c2ccncc2)c1 (stereo unspecified),1.6,-3.5,-11.8,84.9,13.8,.,.
CC1=CC(C#N)(C#N)C(C#N)(C#N)C(c2ccccc2)N1 (stereo unspecified),7.9,-0.9,0.4,83.4,.,.,.
Nc1ccccc1Sc1nc2ccccc2[nH]1,25.3,0.2,56.6*,87.0,62.1*,1.5,.
COc1ccc(N(CC(=O)NC2CCS(=O)(=O)C2)S(=O)(=O)c2cc(C)ccc2C)cc1 (stereo unspecified),.,-4.4,-6.0,108.2,-7.2,.,.
Cc1ccc(C)c(Cn2cnc3c(cnn3C(C)(C)C)c2=O)c1,3.6,1.1,57.9*,104.5,-11.5,0.3,.
CCc1cc(=O)oc2cc(OCC=C(C)C)ccc12,-5.8,1.0,2.6,89.8,-1.4,.,.
COc1ccc([C@H]2C[C@@H](O)[C@H](n3cc(COC(=O)c4ccccc4)nn3)CN2C(=O)c2cccs2)cc1,.,.,.,.,0.8,.,.
O=C(c1ccccc1NS(=O)(=O)c1ccc(F)cc1)N1CCOCC1,-0.7,-2.0,-2.7,95.9,2.7,.,.
COc1cc(CNCCNC(=O)c2nonc2N)ccc1OCc1ccc(Cl)cc1,-9.1,-7.1,78.9*,103.0,15.3,-1.7,-5.6
Cc1cccn2c(=O)c3cc(C(=O)NCc4ccco4)c(=N)n(CCOCCO)c3nc12,28.9*,26.8,58.5*,101.3,26.2,29.2,.
COc1ccc(OCc2nnc(SCC(=O)N(C)Cc3ccccc3)n2N)cc1,25.5,3.1,47.2*,97.5,53.3,41.5*,-3.8
C(=NN=Cc1c[nH]c2ccccc12)c1c[nH]c2ccccc12,.,.,.,.,4.5,.,.
COc1ccc(/C=N/n2c(-c3n[nH]c4c3CCC4)n[nH]c2=S)cc1OC,15.3,-0.4,47.7*,106.4,57.9,60.6*,-3.3
COc1cc2cc3c(N)c(C(=O)Nc4sc(C)c(C)c4C#N)sc3nc2cc1OC,15.9,19.1,47.8*,99.4,-6.3,26.6*,4.4
CCOC(=O)c1c2c3c(cccc3[nH]c1=O)C(=O)c1ccccc1-2,2.2,-3.2,53.2*,99.3,12.8,0.5,-2.5
CCOC(=O)c1sc(NC(=O)CSc2n[nH]c(-c3ccccc3)n2)c(C#N)c1C,19.8,2.3,46.8*,93.0,62.0*,32.3*,-2.3
O=C(CC1CCCC1)Nc1cc(S(=O)(=O)N2CCOCC2)ccc1O,.,4.4,56.8*,99.9,57.5,33.4*,-2.4
COC(=O)C1=C(COc2ccccc2)NC(=O)NC1c1ccc(Cl)cc1 (stereo unspecified),.,-2.0,48.1*,97.8,-3.3,3.4,-2.0
COc1cc(/C=N/n2c(-c3n[nH]c4c3CCC4)n[nH]c2=S)ccc1O,17.1,-2.0,46.6*,101.4,29.2,57.9*,2.0
